Test results reported in the OligoGym collection.
Further: reference of the scale not given here.

What follows are sequences tested against ACYP1 (assay: pooled miR-30 sensor sort-seq; sequence = guide strand). Details: shRNA.
For TCTTGTTTCAAGCCATTCCTGC, the sensor-assay potency score (higher = more potent) was -0.475.
For TCATTGTTGAAGTTTGCTTTGT, the sensor-assay potency score (higher = more potent) was -0.429.
TTGTCGATGTGTGATTTAGGAC gave a sensor-assay potency score (higher = more potent) of -0.517.
Work on TTCATTGTTGAAGTTTGCTTTG yielded a sensor-assay potency score (higher = more potent) of -0.707.
TGTGTGATTTAGGACTTCCTCT was tested, and the sensor-assay potency score (higher = more potent) was -0.445.
Work on TTTTCATTGTTGAAGTTTGCTT yielded a sensor-assay potency score (higher = more potent) of -0.234.
With ATAACTTATTGACTAATGCTAA the sensor-assay potency score (higher = more potent) was -0.709.
With TCCAACTTCAAGATGACTTTTT the sensor-assay potency score (higher = more potent) was -1.37.
For AAAAATTTCATAATCCACTGAT, the sensor-assay potency score (higher = more potent) was 0.598.
TTTCATTGTTGAAGTTTGCTTT gave a sensor-assay potency score (higher = more potent) of 0.5.
TGTCCTTGCACTGTGCCCCGGT gave a sensor-assay potency score (higher = more potent) of 0.12.
TTAGATTTGTGTACAGTGGTAA gave a sensor-assay potency score (higher = more potent) of 0.61.
Work on TAATATTAACACACAATAGTTC yielded a sensor-assay potency score (higher = more potent) of -0.41.
In the case of TTGTGTACAGTGGTAATCCTTC, the sensor-assay potency score (higher = more potent) is reported as -0.227.
In the case of TTCCTGCATATGACGCACCTTG, the sensor-assay potency score (higher = more potent) is reported as -0.872.

These sequences were tested against ACYP2 in the same assay as above. Details: shRNA.
Work on TTCTAGTATACATAGTCTTAAG yielded a sensor-assay potency score (higher = more potent) of -1.46.
With TTCATTAGAAAAGTTTGTGCGG the sensor-assay potency score (higher = more potent) was 0.328.
TTTCCTAGCTTCATCTTCTGTA was tested, and the sensor-assay potency score (higher = more potent) was 0.952.
Sequence TATTCAAGCTTAGAGATGGTTT has a sensor-assay potency score (higher = more potent) of -0.574.
TTCCTAGCTTCATCTTCTGTAT was tested, and the sensor-assay potency score (higher = more potent) was -0.685.
For TTGCTTGTTGAAAACATAGTTG, the sensor-assay potency score (higher = more potent) was -0.594.
For TAGTCTTAAGAACATACAGTAT, the sensor-assay potency score (higher = more potent) was -1.07.
Work on TTCATCTTCTGTATACATTCTG yielded a sensor-assay potency score (higher = more potent) of 0.635.
With TATTCTAGTATACATAGTCTTA the sensor-assay potency score (higher = more potent) was -0.674.
In the case of TTTGCTGGTATTCTTCACCCAG, the sensor-assay potency score (higher = more potent) is reported as -0.785.
TTAGTAGCACGTACAGTCGCTT showed a sensor-assay potency score (higher = more potent) of -0.537.
With TACTCTGCTACTATTATTCTAG the sensor-assay potency score (higher = more potent) was -0.38.
Sequence TCATTAGAAAAGTTTGTGCGGT has a sensor-assay potency score (higher = more potent) of -0.214.
Work on TTGAGTAAAATTATTTCAGTGT yielded a sensor-assay potency score (higher = more potent) of 0.361.
For TTTTCCTAGCTTCATCTTCTGT, the sensor-assay potency score (higher = more potent) was -0.817.
With TATTTTCCTAGCTTCATCTTCT the sensor-assay potency score (higher = more potent) was 1.16.
In the case of TTGCTGGTATTCTTCACCCAGC, the sensor-assay potency score (higher = more potent) is reported as -1.24.
With TTGACTTTGTCTTCTGGCCCCT the sensor-assay potency score (higher = more potent) was 0.0313.
Work on TTTAGTAGCACGTACAGTCGCT yielded a sensor-assay potency score (higher = more potent) of 0.0895.
TAGTAGCACGTACAGTCGCTTA showed a sensor-assay potency score (higher = more potent) of -1.19.
TCTGTATACATTCTGAAGCAAA gave a sensor-assay potency score (higher = more potent) of -1.22.
In the case of TGGAATTGACTTTGTCTTCTGG, the sensor-assay potency score (higher = more potent) is reported as -0.0277.
With TTTTCATTAGAAAAGTTTGTGC the sensor-assay potency score (higher = more potent) was -0.116.
For ATCTTCTGTATACATTCTGAAG, the sensor-assay potency score (higher = more potent) was -1.49.
